Results taken from PubChem BioAssay (NCATS).
Inconclusive results are not listed. Activity calls are given as the source filed them. Unless noted, calls follow the shape of the dose curve; as a rule, active = well fitted curve in the direction sought with a large enough effect; inconclusive = small, poorly fitted or top-dose-only effect, or another doubt; inactive = no such curve, though single readings can be large; an effect the other way counts as inactive or inconclusive.

What was measured:
[1] = Cell Viability - BJ (AID 421; calls by dose curve;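 also: potency is read from the fitted curve at half-maximal effect; cells exposed to compound for 40 hours at 37 °C before readout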); conditions: BJ fibroblast viability, qHTS
In short: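 Luminescent ATP signal (CellTiter-Glo, 20 min at room temperature) served as the read-out of viable BJ cells after 40 hours of compound treatment. Responses were scaled between DMSO and 100 uM tamoxifen, and AC50 values were obtained by Hill modeling.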

[2] = Cell Viability - Jurkat (AID 426;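 active = dose-dependent loss of cell ATP signal giving a full or clear fitted curve, ranked by lower potency value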; also: potency is read from the fitted curve at half-maximal effect); conditions: qHTS
In short: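 Luminescent ATP read-out (CellTiter-Glo, 20 min at room temperature) after 40 hr compound exposure at 37 °C of Jurkat E6-1 cells, 5000/well. Decreased ATP taken as cytotoxicity; AC50 from standard Hill equation.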

[3] = Cell Viability - Hek293 (AID 427;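 active = compounds whose dose-response curve shows a full or clear partial loss of cell viability, called from curve shape rather than a numeric limit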;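 also: potency is read from the fitted curve at half-maximal effect; cells exposed to compound for 40 hours at 37 °C before reading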); conditions: qHTS
In short: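 Luminescent ATP read-out (CellTiter-Glo, 20 min RT) after 40 hr compound exposure at 37 °C in complete medium. Signal normalized to DMSO (basal) and 100 uM tamoxifen (100% inhibition); concentration-response fitted with the standard Hill equation to give AC50.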

[4] = Cell Viability - HepG2 (AID 433; calls by dose curve;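 also: potency is read from the fitted curve at half-maximal effect; potency for ATP loss meaning cytotoxicity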); conditions: qHTS
In short: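 HepG2 cells, 1500 per well, treated 40 hr at 37 °C in complete medium; viability from intracellular ATP by CellTiter-Glo luminescence. Normalized to DMSO and 100 uM tamoxifen; AC50 from Hill fit of qHTS concentration-response.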

[5] = Cell Viability - MRC5 (AID 434; calls by dose curve;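 also: potency is read from the fitted curve at half-maximal effect; potency reflects cytotoxicity seen as loss of intracellular ATP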); conditions: MRC5 lung fibroblast viability, qHTS
In short: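 AC50 values come from Hill-equation fits of intracellular ATP loss, measured by CellTiter-Glo luminescence. Normal lung fibroblasts (MRC5) had 40 hr compound treatment at 37 C, normalized between DMSO and 100 uM tamoxifen.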

[6] = Cell Viability - SK-N-SH (AID 435; calls by dose curve; also: potency is read from the fitted curve at half-maximal effect); conditions: SK-N-SH neuroblastoma cell viability qHTS
In short: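 SK-N-SH neuroblastoma cells (1500/well) treated 40 h at 37 °C in complete medium; viability read as cellular ATP by CellTiter-Glo luminescence. Normalized to DMSO and 100 uM tamoxifen; AC50 from Hill fits of qHTS concentration-response.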

[7] = target: Mitogen-activated protein kinase 10 (Mus musculus) (UniProt Q61831); assay: JNK3 AlphaScreen Assay (AID 530; active = well fitted curve in either direction with a large enough effect, not every such curve was filed as active;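 also: kinase came from lysate of stimulated human HepG2 cells; signal reports phosphorylation of biotinylated GST-cJun 1-79 at Ser73 with 10 µM ATP; % is scaled to controls: 0 for no effect and ±100 for the full control effect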); conditions: JNK3 lysate, c-Jun phosphorylation; series mostly up to 57.1 µM
In short: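 Kinase buffer: 20 mM Tris-HCl pH 7.6, 10 mM MgCl2, 1 mM DTT, 0.1 mM Na3VO4, 0.01% Tween-20; ATP 10 uM. Substrate biotin-GST-cJun(1-79), enzyme from activated HepG2 lysates. Detection by Ser73 phospho-antibody AlphaScreen.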

[8] = Cell Viability - N2a (AID 540); conditions: N2a mouse neuroblastoma cell viability; activity change, negative = cytotoxicity: at 92.2 µM (top of the series);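 also: plate controls were DMSO alone for no effect and tamoxifen control for full effect; nearly all actives have a fitted effect of over 45% in size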
In short: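 N2a mouse neuroblastoma, 1500 cells/well, 5 hr settle; compound 40 hr, 37 °C; CellTiter-Glo 20 min RT; luminescence; Hill-fit AC50.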

[9] = Cell Viability - NIH 3T3 (AID 541); conditions: NIH 3T3 cell viability, qHTS; activity change, negative = cytotoxicity: at 92.2 µM (top of the series);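 also: plate controls were DMSO alone for no effect and tamoxifen positive control for full effect; nearly all actives have a fitted effect of over 25% in size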
In short: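 qHTS format; 40 hr compound exposure, 37 °C; CellTiter-Glo luminescence (cellular ATP) read-out after 20 min at RT. Decrease in ATP = cytotoxicity; AC50 from standard Hill fit.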

[10] = Cell Viability - HUV-EC-C (AID 542); conditions: HUV-EC-C endothelial cell viability, qHTS; series mostly up to 92.2 µM; also: % is scaled to controls: 0 for no effect and ±100 for the full control effect; nearly all actives have a fitted effect of over 35% in size
In short: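 Luminescent ATP read-out (CellTiter-Glo, 20 min room temperature) after 40 hr compound treatment of HUV-EC-C cells at 37 °C. Concentration-response data fitted with the standard Hill equation to give AC50; tamoxifen and doxorubicin served as positive controls.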

[11] = Cell Viability - H-4-II-E (AID 543); conditions: H-4-II-E rat hepatoma viability; series mostly up to 92.2 µM; also: % is scaled to controls: 0 for no effect and ±100 for the full control effect; nearly all actives have a fitted effect of over 35% in size
In short: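 qHTS, rat hepatoma H-4-II-E, 1500 cells/well; 40 hr compound exposure, 37 °C; CellTiter-Glo ATP luminescence after 20 min RT; AC50 by standard Hill fit.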

[12] = Cell Viability - SH-SY5Y (AID 544); conditions: SH-SY5Y neuroblastoma cell viability; viability change, negative = cytotoxic: at 92.2 µM (top of the series); also: nearly all actives have a fitted effect of over 55% in size
In short: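 SH-SY5Y, 1500 cells/well, 5 hr pre-incubation 37 °C; cpd 40 hr 37 °C; CellTiter-Glo 20 min RT; luminescence (ATP) read. qHTS concentration-response, Hill fit → AC50. Tamoxifen, doxorubicin as positive controls.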

[13] = Cell Viability - Renal Proximal Tubule (AID 545); conditions: renal proximal tubule cells viability, primary cells of rat origin; series mostly up to 91.7 µM; also: nearly all actives have a fitted effect of over 40% in size
In short: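 Rat renal proximal tubule primary cells, 1000/well, exposed to compounds for 40 hr at 37 °C in complete medium; cellular ATP read by CellTiter-Glo luminescence. AC50 from concentration-response fitted with standard Hill equation.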

[14] = Cell Viability - Mesenchymal (AID 546); conditions: mesenchymal cells viability, qHTS; series mostly up to 91.7 µM;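 also: cells exposed to compound for 40 hours before reading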
In short: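 CellTiter-Glo luminescence (intracellular ATP, 20 min room temperature) after 40 hr compound exposure at 37 °C of 1000 glomerulus-derived human kidney mesenchymal cells/well; AC50 values obtained by fitting qHTS concentration-response data to the Hill equation.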

[15] = Cellular Toxicity (caspase-3) HepG2 (AID 654); conditions: HepG2 caspase-3 activation, luminescence; series mostly up to 92.2 µM;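 also: cells exposed to compound for 16 hours before reading; 0% = DMSO alone and 100% = caspase signal from 100 µM tamoxifen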
In short: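 Luminescent Caspase-Glo 3/7 readout after 16 hr compound exposure of human hepatocellular carcinoma HepG2 cells at 37 °C; qHTS concentration-response, normalized DMSO = 0%, 100 uM tamoxifen = 100%; AC50 by standard Hill equation.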

[16] = Cellular Toxicity (caspase-3) Jurkat (AID 655); conditions: Jurkat caspase-3 activation, luminescence; caspase-3 activation: at 92.2 µM (top of the series), DMSO = 0%, tamoxifen = 100%;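 also: cells exposed to compound for 16 h at 37 °C before reading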
In short: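 Jurkat cells (5000/well) in complete medium exposed 16 h at 37 C; caspase-3/7 activity read by Caspase-Glo luminescence after 20 min at room temperature. Normalized to DMSO and 100 uM tamoxifen; AC50 from Hill fits.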

[17] = Cellular Toxicity (caspase-3) HUV-EC-C (AID 656); conditions: HUV-EC-C cells, caspase-3 activation (apoptosis), vehicle = 0, 100 µM tamoxifen = 100%; series mostly up to 92.2 µM
In short: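 HUV-EC-C cells (1000/well) in complete medium, compound-treated 16 h at 37 °C; caspase-3/7 activity read by Caspase-Glo 3/7 luminescence. Normalized to DMSO (basal) and 100 uM tamoxifen (100%); AC50 from Hill-equation concentration-response fits.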

[18] = Cellular Toxicity (caspase-3) SHSY5Y (AID 657); conditions: SH-SY5Y caspase-3 activation, DMSO zero, 10 µM staurosporine = 100%; series mostly up to 91.7 µM
In short: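 SH-SY5Y human neuroblastoma cells, 1500/well, exposed to compound for 16 hours at 37 °C in complete medium. Caspase-3/7 activity read by Caspase-Glo luminescence after 1 hr at room temperature, normalized to DMSO and 10 uM staurosporine; AC50 from Hill fit.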

[19] = Cellular Toxicity (caspase-3) BJ (AID 658); conditions: BJ fibroblasts, luminescence, normalized: DMSO 0%, staurosporine 100%; series mostly up to 91.7 µM
In short: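 Caspase-Glo 3/7 luminescence, read 1 hr after reagent at room temperature, in normal BJ fibroblasts exposed 16 hours at 37 °C. AC50 values from Hill-equation concentration-response, scaled between DMSO basal and 10 uM staurosporine as 100%.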

[20] = Cellular Toxicity (caspase-3) MRC-5 (AID 659); conditions: MRC-5 cells, luminescence, normalized: DMSO 0%, 10 µM staurosporine 100%; series mostly up to 91.7 µM
In short: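 Luminescent Caspase-Glo 3/7 read-out (1 h, room temperature) after a 16 h, 37 °C compound exposure of MRC-5 lung fibroblasts at 1500 cells/well. Concentration-response AC50 from Hill equation; 0% DMSO, 100% 10 uM staurosporine.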

NC=O
inactive: Potency [1] > 92 µM | Potency [2] > 92 µM | Potency [3] > 92 µM | Potency [4] > 92 µM | Potency [5] > 92 µM | Potency [6] > 92 µM | outcome [7] | activity change, negative = cytotoxicity [8] 1.82% | Potency [9] | Potency [10] | Potency [11] | Potency [12] | Potency [13] | Potency [14] | Potency [15] | caspase-3 activation [16] 2.21% | outcome [17] | outcome [18] | outcome [19] | outcome [20]

CC(=O)c1ccc([N+](=O)[O-])cc1
inactive: Potency [1] > 92 µM | Potency [2] > 92 µM | Potency [3] > 92 µM | Potency [4] > 92 µM | Potency [5] > 92 µM | Potency [6] > 92 µM | outcome [7] | activity change, negative = cytotoxicity [8] 0.428% | Potency [9] | Potency [10] | Potency [11] | Potency [12] | Potency [13] | Potency [14] | Potency [15] | caspase-3 activation [16] 0.818% | outcome [17] | outcome [18] | outcome [19] | outcome [20]

c1ccc2c(c1)ccc1ncccc12
inactive: Potency [1] > 92 µM | Potency [2] > 92 µM | Potency [3] > 92 µM | Potency [4] > 92 µM | Potency [5] > 92 µM | Potency [6] > 92 µM | outcome [7] | activity change, negative = cytotoxicity [8] -0.126% | Potency [9] | Potency [10] | Potency [11] | Potency [12] | Potency [13] | Potency [14] | Potency [15] | caspase-3 activation [16] 3.47% | outcome [17] | outcome [18] | outcome [19] | outcome [20]

Cc1cccc(C)c1
inactive: Potency [1] > 92 µM | Potency [2] > 92 µM | Potency [3] > 92 µM | Potency [4] > 92 µM | Potency [5] > 92 µM | Potency [6] > 92 µM | outcome [7] | activity change, negative = cytotoxicity [8] 2.48% | Potency [9] | Potency [10] | Potency [11] | Potency [12] | Potency [13] | Potency [14] | Potency [15] | caspase-3 activation [16] -2.27% | outcome [17] | outcome [18] | outcome [19] | outcome [20]

C=C(C)C(N)=O
inactive: Potency [1] > 92 µM | Potency [2] > 92 µM | Potency [3] > 92 µM | Potency [4] > 92 µM | Potency [5] > 92 µM | Potency [6] > 92 µM | outcome [7] | activity change, negative = cytotoxicity [8] -7.09% | Potency [9] | Potency [10] | Potency [11] | Potency [12] | Potency [13] | Potency [14] | Potency [15] | caspase-3 activation [16] -0.182% | outcome [17] | outcome [18] | outcome [19] | outcome [20]

O=C(O)CN(CC(=O)O)CC(=O)O
inactive: Potency [1] > 92 µM | Potency [2] > 92 µM | Potency [3] > 92 µM | Potency [4] > 92 µM | Potency [5] > 92 µM | Potency [6] > 92 µM | outcome [7] | activity change, negative = cytotoxicity [8] -5.01% | Potency [9] | Potency [10] | Potency [11] | Potency [12] | Potency [13] | Potency [14] | Potency [15] | caspase-3 activation [16] 1.43% | outcome [17] | outcome [18] | outcome [19] | outcome [20]

COC(=O)CCC(=O)OC
inactive: Potency [1] > 92 µM | Potency [2] > 92 µM | Potency [3] > 92 µM | Potency [4] > 92 µM | Potency [5] > 92 µM | Potency [6] > 92 µM | outcome [7] | activity change, negative = cytotoxicity [8] -1.63% | Potency [9] | Potency [10] | Potency [11] | Potency [12] | Potency [13] | Potency [14] | Potency [15] | caspase-3 activation [16] 1.38% | outcome [17] | outcome [18] | outcome [19] | outcome [20]

Cc1cscn1
inactive: Potency [1] > 92 µM | Potency [2] > 92 µM | Potency [3] > 92 µM | Potency [4] > 92 µM | Potency [5] > 92 µM | Potency [6] > 92 µM | outcome [7] | activity change, negative = cytotoxicity [8] 6.1% | Potency [9] | Potency [10] | Potency [11] | Potency [12] | Potency [13] | Potency [14] | Potency [15] | caspase-3 activation [16] 2.2% | outcome [17] | outcome [18] | outcome [19] | outcome [20]

CCC(C)O (stereo not given)
inactive: Potency [1] > 92 µM | Potency [2] > 92 µM | Potency [3] > 92 µM | Potency [4] > 92 µM | Potency [5] > 92 µM | Potency [6] > 92 µM | outcome [7] | activity change, negative = cytotoxicity [8] -8.95% | Potency [9] | Potency [10] | Potency [11] | Potency [12] | Potency [13] | Potency [14] | Potency [15] | caspase-3 activation [16] 0.184% | outcome [17] | outcome [18] | outcome [19] | outcome [20]

Oc1c(Cl)ccc(Cl)c1Cl
inactive: Potency [1] > 92 µM | Potency [2] > 92 µM | Potency [3] > 92 µM | Potency [4] > 92 µM | Potency [5] > 92 µM | Potency [6] > 92 µM | outcome [7] | activity change, negative = cytotoxicity [8] -9.1% | Potency [9] | Potency [10] | Potency [11] | Potency [12] | Potency [13] | Potency [14] | Potency [15] | caspase-3 activation [16] 0.893% | outcome [17] | outcome [18] | outcome [19] | outcome [20]

O=C1CCC(=O)O1
inactive: Potency [1] > 92 µM | Potency [2] > 92 µM | Potency [3] > 92 µM | Potency [4] > 92 µM | Potency [5] > 92 µM | Potency [6] > 92 µM | outcome [7] | activity change, negative = cytotoxicity [8] 2.23% | Potency [9] | Potency [10] | Potency [11] | Potency [12] | Potency [13] | Potency [14] | Potency [15] | caspase-3 activation [16] 1.09% | outcome [17] | outcome [18] | outcome [19] | outcome [20]
